HCV inhibitor: qHTS Assay for Inhibitors of Hepatitis C Virus (HCV); Huh7.5.1 HCVcc-Cre infection, luciferase reporter, 44 h; Potency, µM (titrated, usually from 41.8 µM), inactives show top-dose activity change, negative = inhibition, usual class: inhibitors; hit rate 3.4% among 340,000; also: potency is read from the fitted curve at half-maximal effect
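Reporter virus HCVcc-Cre (~0.5 moi) infects cells exposed to compound; seeding density 1,000 cells/well with 4 h settling beforehand. Luminescence, 15 sec read, taken 44 h post-infection following a 15 min RT substrate incubation.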
Pf growth 48h: Primary qHTS for delayed death inhibitors of the malarial parasite plastid, 48 hour incubation. hit rate 5.9% among 310,000. Potency, µM (titrated, usually from 28.7 µM), for inactives: at the highest dose activity change, negative = inhibition, hits mostly inhibitors. P. falciparum luciferase growth in erythrocytes, 48 h; also: potency is read from the fitted curve at half-maximal effect
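Cell-based growth assay: transgenic P. falciparum expressing firefly luciferase, cultured in red cells within RPMI 1640 containing 0.5% w/v Albumax, 24 mM bicarbonate and gentamycin. A drop in luciferase activity indicates inhibition.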
HCMV inh: qHTS Assay for inhibitors of the human cytomegalovirus (HCMV). AID 1259415, 2018. activity change, negative = inhibition, % at 57.5 µM. hit rate 4.5% among 410,000. HFF cells, HCMV-luciferase reporter, 72 h; stronger effect = lower value; in the data active = activity change below about -60%; inconclusive = no clear call, values can overlap the other calls; inactive = above about -39%
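Two-dose cell screen: HFF monolayers treated with compounds and infected with luciferase-expressing HCMV at 1 PFU/cell, 72 h at 37C, then lysed for luciferase measurement.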
Pf growth 96h: Primary qHTS for delayed death inhibitors of the malarial parasite plastid, 96 hour incubation; AID 504834, 2011; P. falciparum luciferase reporter growth, 96 h; hit rate 6.9% among 320,000; Potency, µM (highest dose often 28.7 µM), without a hit: at the top dose activity change, negative = inhibition, hits mostly inhibitors; also: potency is read from the fitted curve at half-maximal effect
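96 h incubation, 37 C, 5% CO2, of luciferase-reporter P. falciparum-infected RBCs (2% hematocrit, 0.05% parasitemia final) with test compounds; endpoint luminescence.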
An asterisk follows results filed as active; i = inactive; ? = inconclusive; nt = not tested or not shown; [ ] = another dose, or the depositor's remark. Compounds with a hit are over-represented: about 13% of the library has one in this group of screens. Unless noted, calls follow the shape of the dose curve; as a rule, active = well fitted inhibition curve with a large enough effect; inconclusive = small, poorly fitted or top-dose-only effect, or another doubt; inactive = no such curve, though single readings can be large or run the other way. % is scaled to controls: 0 for no effect and ±100 for the full control effect.

SMILES	HCV inhibitor	Pf growth 48h	HCMV inh	Pf growth 96h
COc1ccccc1N1CCN(C(=O)CCC(=O)N2CCN(c3ccccc3OC)CC2)CC1	-12%	-8%	-16	?
Cc1ccc(S(=O)(=O)n2nc(-c3ccco3)nc2NCc2ccccc2Cl)cc1	nt	nt	8	nt
NC(=O)C1CCN(c2nc(-c3cccc4ccccc34)cs2)CC1	nt	?	nt	-5%
Cc1cc(C)cc(OCc2cc(=O)n3c(-c4ccccc4)csc3n2)c1	nt	nt	7	nt
Cc1ccc(OCC(=O)N2CCN(c3nnc(-c4ccc(C)cc4)c4ccccc34)CC2)cc1	8.9µM*	nt	-99*	2.9µM*
O=C(CSc1nnc(Cc2ccccc2)n1-c1cccc(Cl)c1)N1CCOCC1	2%	5%	0	-4%[5.75 µM]
COc1ccccc1Cn1c(=S)[nH]c2cc(C(=O)N3CCN(c4ccccc4OC)CC3)ccc2c1=O	18%	1%	7	6%
CCOC(=O)[C@]12CCC=C1N(Cc1ccc3c(c1)OCO3)C(=O)[C@H](CC(=O)NCCc1ccccc1OC)C2	nt	nt	-1	nt
Cc1ccc(CNC(=O)CN(C)S(=O)(=O)c2ccc3c(c2)c(=O)n(C)c(=O)n3C)cc1	nt	nt	-29	nt
CN(C)c1nc(N(C)C)nc(N2CC(=O)N(c3ccccc3)C2=N)n1	-15%	2.9µM*	-35	126%
CCN(CC)C(=O)c1ccc(/C=C/c2c[nH]c3ccccc23)[n+](C)c1	29%	0.74µM*	89	0.37µM*
CCCCNS(=O)(=O)c1ccc(NC(=O)c2c(-c3ccccc3)noc2C)cc1	nt	nt	-16	nt
COc1cc(/C=N/Nc2nc(Nc3ccccc3)nc(-n3nc(C)cc3C)n2)cc(OC)c1OC	2.8µM*	3.3µM*	-12	-2%
Oc1ccc(C2CNCc3sccc32)cc1O (stereo unspecified)	?	13µM*	-35	?
CC1(C)C(=O)OC(c2cc(Br)ccc2O)C(C)(C)C1=O (stereo unspecified)	13%	12µM*	?	31%
COc1cccc(C2=CC(c3ccc(N(C)C)cc3)n3ncnc3N2)c1 (stereo unspecified)	nt	10µM*	nt	10%
CCCCNC(=O)CC(C(=O)N1CCc2ccccc21)n1ccnc1 (stereo unspecified)	13%	nt	12	21%
Cc1cc2[nH]c(=O)c(=O)[nH]c2cc1S(=O)(=O)NC1CCCCC1C (stereo unspecified)	10%	-1%	nt	4.7µM*
CCn1nc(C)c(CN2CCCCC2C(=O)Nc2ccc(Oc3cccnc3)cc2)c1C (stereo unspecified)	11µM*	?	nt	7%
C#CCOCCOCCOCCNc1nc(N2CCN(C(=O)[C@H](Cc3ccc(O)cc3)n3cc([C@@H](N)CC(C)C)nn3)CC2)nc(N2CCN(C(=O)[C@H](Cc3ccc(O)cc3)n3cc([C@@H](N)CC(C)C)nn3)CC2)n1	nt	9.3µM*	nt	?
Cc1sc2ncnc(SCC(=O)NC(=O)NCc3ccco3)c2c1C	?	44%	4	-20%
CCOC(=O)C1(Cc2ccc(Cl)cc2)CCN(Cc2ccon2)CC1	1%	-9%	-66*	?
Cc1sc2nc(CN3CCN(c4ccc(O)cc4)CC3)[nH]c(=O)c2c1C	-6%	?	-27	12µM*
COc1ccc(C(=O)NCCNC(=O)c2ccccn2)cc1	21%	-6%	-9	66%
Cc1ccc(-c2cc(C(F)(F)F)n3nc(C(=O)NCC45CC6CC(CC(C6)C4)C5)cc3n2)cc1	nt	nt	16	nt
SMILES	HCV inhibitor	Pf growth 48h	HCMV inh	Pf growth 96h
COc1cc(/C=C(\C#N)c2nc3ccc(C)cc3[nH]2)ccc1OCc1ccc(C)cc1	nt	nt	3	nt
CCCC1S/C(=N/N=C/c2ccc(C)cc2)N(Cc2ccc(OC)cc2)C1=O (stereo unspecified)	7%	4.1µM*	-9	10µM*
CCN1c2ccccc2N(C)C1(C)c1ccccc1 (stereo unspecified)	-27%	2.6µM*	nt	0%
COc1ccc(Cn2ccnc2SCC(=O)Nc2ccc(C)cc2C)cc1	nt	nt	-15	nt
Cc1ccc(CC(=O)O/N=C(\N)c2cccc([N+](=O)[O-])c2)cc1	26%	31%	12	15µM*
CCCc1cc(=O)[nH]c2nnc(SCC(=O)Nc3ccc(OC)cc3)n12	nt	nt	-27	nt
O=c1[nH]c(C2CCN(S(=O)(=O)c3ccc([N+](=O)[O-])cc3)CC2)nc2c1nnn2Cc1ccccc1	10%	5.2µM*	-20	0.15µM*
COc1ccc(N2CCN(CC(=O)c3c[nH]c4ccccc34)CC2)cc1	-29%	-10%	30	15%
COc1ccc(C(=O)CN2C(=O)C(C)(C)Oc3ccc(C(=O)N4CCCCCC4)cc32)cc1	-1%	nt	-39	9.3µM*
COc1ccc2c(c1)c(=O)c(S(=O)(=O)c1ccc(F)cc1)cn2Cc1ccccc1Cl	nt	nt	3	nt
CCOc1ccccc1NC(=O)c1cnccn1	?	?	-11	12µM*
Cc1cc(C)n(CCNC(=O)[C@H]2O[C@@H](n3cnc4c(N)ncnc43)[C@H](O)[C@@H]2O)n1	nt	nt	27	nt
N#CC1=C(N)Oc2cc(O)ccc2C1c1cccnc1 (stereo unspecified)	10%	6%	-23	-9%
CC(=O)Nc1ccc(NC(=O)c2ccc(C)c(S(=O)(=O)Nc3cccc(C)c3)c2)cc1	13µM*	12µM*	-36	44%
CCCCCc1c(-c2ccc(OC)cc2)ncn1CCc1ccccc1OC	nt	nt	-94*	nt
CC(C)Cn1cc(NC(=O)NCc2cccc(Cl)c2)c2ccccc2c1=O	nt	nt	-13	nt
Cc1ccc(OCC(=O)Nc2ccc3nc(SCC(=O)N(C)c4ccccc4)sc3c2)cc1	nt	nt	-28	nt
COc1ccc(OC)c(CNCc2c(C(=O)O)n(Cc3cccc(F)c3)c3cc(OC)ccc23)c1	nt	nt	11	nt
CC(=O)c1cc(Cl)ccc1OC(=O)c1ccco1	3%	6%	5	nt
COc1ccc(S(=O)(=O)Nc2ccccc2OC)cc1NC(=O)CC1CC2CCC1C2 (stereo unspecified)	6.3µM*	-4%	?	?
CC(C)C1C(=O)Nc2ccc(S(=O)(=O)NCCc3ccc(Cl)cc3)cc21 (stereo unspecified)	nt	nt	-20	nt

Assay outcomes (PubChem BioAssay)
